Bioassay records (PubChem BioAssay)
Only a selection was taken, and hits are over-represented in it overall.
ST2 IL33 inh: blocks human ST2 binding to IL-33 | Q01638 | AlphaLISA ST2-Fc/biotin-IL-33 interaction, 1 h | inhibition, % for hits at 17 µM | hit rate 2.3% among 78,000 | AID 1259354; in the data active = inhibition above about 30%
Target sequence (Q01638 whole entry, looked up): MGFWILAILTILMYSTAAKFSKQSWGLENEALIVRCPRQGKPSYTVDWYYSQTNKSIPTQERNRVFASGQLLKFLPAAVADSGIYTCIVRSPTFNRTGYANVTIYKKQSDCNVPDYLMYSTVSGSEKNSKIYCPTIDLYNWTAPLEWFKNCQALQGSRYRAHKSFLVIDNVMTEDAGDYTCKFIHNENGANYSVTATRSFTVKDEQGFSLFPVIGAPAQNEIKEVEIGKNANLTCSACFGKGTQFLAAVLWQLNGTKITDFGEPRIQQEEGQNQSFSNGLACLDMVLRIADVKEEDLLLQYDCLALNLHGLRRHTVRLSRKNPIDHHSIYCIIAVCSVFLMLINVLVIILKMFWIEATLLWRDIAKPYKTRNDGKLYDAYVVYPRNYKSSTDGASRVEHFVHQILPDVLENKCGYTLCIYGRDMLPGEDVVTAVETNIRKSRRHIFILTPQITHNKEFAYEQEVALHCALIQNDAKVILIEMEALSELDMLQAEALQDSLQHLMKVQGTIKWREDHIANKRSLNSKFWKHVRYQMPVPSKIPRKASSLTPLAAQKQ
A number is an active result; – = inactive.

SMILES | ST2 IL33 inh
CC(C)c1ccc(Nc2nnc(C(C)(C)C)c(=O)[nH]2)cc1 | –
Cc1cccc(NC(=O)c2cnn(-c3ccccc3)c2NC(=O)c2ccc(F)cc2)c1 | –
C(=C\CN1CCCCC1)/CN1CCCCC1 | –
O=C(NC(Cc1c[nH]c2ccccc12)C(=O)O)c1ccccc1 (configuration not stated) | –
Cc1c(Cl)cccc1N=Cc1nc(-c2ccccc2)oc1O | –
CCN(CC)S(=O)(=O)c1ccc(-c2csc(=Nc3ccc(F)cc3)n2CCCO)cc1 | 43%
CCOc1ccc(C(=O)Nc2ccc(C)c(OCc3cc(=O)n4cccc(C)c4n3)c2)cc1 | –
O=C1OC(c2ccc(Br)cc2)=N/C1=C\c1ccccc1 | –
O=C(Nc1cccc2nsnc12)c1ccc(-c2ccc(Br)cc2)o1 | 31%
Fc1ccc2c(c1)Sc1ccccc1N2 | 36%
O=C(Nc1ccc2nc(-c3ccco3)c(-c3ccco3)nc2c1)N1CCSCC1 | 30%
CCOc1cc(/C=C2/SC(=Nc3ccccc3)NC2=O)ccc1OC | –
CCC(C)OC(=O)C1=C(C)NC2=C(C(=O)C(C(=O)OC)C(C)C2)C1c1cccc(Cl)c1 (configuration not stated) | –
Cc1ccc2nc(-c3ccc(N=Cc4ccc5c(c4)OCO5)cc3O)oc2c1 | 32%
CCOC(=O)C1(Cc2ccc(F)cc2F)CCCN(C(=O)c2cc3ccccc3cn2)C1 (configuration not stated) | –
CCOc1ccc(S(=O)(=O)Nc2cccc(Cl)c2)c2cccnc12 | –
C=CCNC(=O)c1cc2c(=O)n3ccccc3nc2n1C | –
COC(=O)C1CCN(C(=O)CC[C@H]2CNC(=O)[C@@H]3[C@@H](CCN3C3CCCCC3)N2C)CC1 | –
CCOC(=O)c1sc(=Nc2ccccc2)n(-c2ccccc2)c1C | –
O=C(Nc1ccccn1)c1ccc2c(c1)C(=O)N(c1cccc([N+](=O)[O-])c1)C2=O | 30%
O=C(Nc1ccccc1-c1ccccc1)c1ccc(Br)o1 | –
O=C(NC1CCCCC1)c1cc(=O)[nH]c2ccc(S(=O)(=O)N3CCCCC3)cc12 | –
C=CCOc1ccc(C=Nc2ccc(C)c(Cl)c2)c(O)c1 | 92%
Cc1ccc(NS(=O)(=O)c2ccc3[nH]c(=O)c(=O)[nH]c3c2)c(Cl)c1 | 37%
O=C(c1ccccc1Cl)N1CCN(c2ccc([N+](=O)[O-])cc2)CC1 | –
SMILES | ST2 IL33 inh
Cc1ccc(C2=N/C(=C\c3ccco3)C(=O)O2)cc1[N+](=O)[O-] | –
O=C1C=CC(=NS(=O)(=O)c2ccccc2)C=C1Br | 31%
Brc1ccc(-c2cc3ccccn3c2)cc1 | 34%
c1cc(N2CCOCC2)ncc1-c1noc([C@@H]2CCCN2C2CCOCC2)n1 | –
CC(C)COc1ccc2c(c1)c1c3n2CCNC3CCC1 (configuration not stated) | –
CCOc1ccc(/C=C2\N=C(c3ccc(Br)cc3)OC2=O)cc1 | –
CC1CCc2cc(F)ccc2N1C(=O)c1ccc([N+](=O)[O-])cc1 (configuration not stated) | –
COc1ccc(NC(=O)N2CCN(c3ccccc3)CC2)cc1 | –
Cc1cnc(N2CCC(O)(c3ccccc3)CC2)nc1N(C)C | 35%
c1ccc(CN2CCN(C3CCCCCC3)CC2)cc1 | –
O=C1CC(Nc2ccc(Br)cc2)C(=O)N1c1cccc(Cl)c1 (configuration not stated) | 32.0%
COc1ccccc1NC1=CC(=NS(=O)(=O)c2ccc(C)cc2)c2ccccc2C1=O | 94.0%
Cc1nc2ccc(NC(=O)N3CCN(c4ccccc4)CC3)cc2nc1C | –
Cc1cccc(CC(=O)N2CCC(n3nccc3NC(=O)c3ccc4c(c3)OCO4)CC2)c1 | –
O=C(C1c2ccccc2C(=O)N2CCc3ccccc3C12)N1CCC(Cc2ccccc2)CC1 (configuration not stated) | –
CC(C)CN(CC(C)C)C(=O)C1CCCN1S(=O)(=O)c1cccc2nsnc12 (configuration not stated) | –
CC(C)CCNC(=O)c1cc(=O)[nH]c2ccc(S(=O)(=O)N(C)C3CCCCC3)cc12 | –
Cn1c(=O)[nH]c(=O)c2c1nc(Br)n2CCN1C(=O)c2ccccc2C1=O | –
COc1ccc(OC)c(Nc2nc(-c3sc(N)nc3C)cs2)c1 | 36.0%
COC(=O)CC1(O)c2ccccc2C(=O)N1CCc1ccc(S(N)(=O)=O)cc1 (configuration not stated) | –
COc1ccc(/C=C/c2nc3ccccc3c(=O)n2Cc2ccccc2)cc1 | –
COc1ccc(CC(=O)Nc2ccc(Nc3nc(C)cc(Nc4ccc(OC)cc4)n3)cc2)cc1 | 33%
O=C1CCC2=NS(=O)(=O)c3ccccc3N12 | –
Cc1c(CC(Cl)(Cl)Cl)c2c(n1-c1ccc([N+](=O)[O-])cc1)CCCC2=O | 41%
CCOc1ccccc1-c1cncc2ccccc12 | –
SMILES | ST2 IL33 inh
CC(=O)C1=C(C)OC(N)=C(C#N)C1c1cccc(OCc2ccccc2)c1 (configuration not stated) | –
Cc1cc(C)n(-c2ccccc2)n1 | –
Cc1noc2ncnc(N3CCC(N4CCCC(C(=O)N5CCCC5)C4)CC3)c12 (configuration not stated) | –
COC(=O)c1c[nH]n2c(=O)c(Cc3ccc(C)cc3)c(C)nc12 | –
Cc1ccc(S(=O)(=O)N2CCN(c3ccc([N+](=O)[O-])c(N4CCOCC4)c3)CC2)cc1 | –
O=C(Cn1cnc2ccccc21)N1CCCC(N2CCN(c3ccccc3F)CC2)C1 (configuration not stated) | –
COc1ccccc1CNc1ccc([N+](=O)[O-])cn1 | –
COc1ccc2cc3cc(C(=O)NC(C)C)oc3nc2c1 | –
COc1ccc(-n2ncc3c(N4CCN(c5cccc(Cl)c5)CC4)ncnc32)cc1 | –
COCCCNC(=O)c1c(NC(=O)c2ccco2)sc2c1CCCC2 | –
COc1ccccc1NC(=O)C1=C(C)Nc2nnnn2C1c1ccc(OC)c([N+](=O)[O-])c1 (configuration not stated) | –
CCCn1nc(C)c(CNS(=O)(=O)NCc2ccccc2)c1C | –
C=C(C)Cn1c(C(C)NC(=O)c2ccccc2)nc2ccccc21 (configuration not stated) | –
O=C(NC1CCCC1)c1cc(-c2cccs2)on1 | –
CN1CCN(C(=O)c2cc(-c3ccc(Cl)cc3)on2)CC1 | –
O=C1NC(=Nc2ccccc2Cl)SC1(CO)CO | –
O=C1C(=O)N(Cc2ccccc2)c2ccc(Br)cc21 | 30.0%
COc1ccc(NC(=O)Cc2ccc(Br)cc2)cc1 | –
NC(=O)c1cnc2n1CCN(C(=O)CN1CCC(c3ccccc3)C1)C2 (configuration not stated) | –
CC(=O)Nc1ccccc1NC(=O)COc1ccc(Br)cc1C | –
N#C/C(=C\c1ccc2c(c1)OCO2)c1nc2ccccc2[nH]1 | –
Cc1ccc(S(=O)(=O)N2CCN(S(=O)(=O)c3ccc(C)c([N+](=O)[O-])c3)C2)cc1 | –
O=[N+]([O-])c1ccc(N2CCN(S(=O)(=O)Cc3ccccc3)CC2)cc1NCc1cccnc1 | –
C=C(C)CN1C(=O)NC(CC)(C2CCN(C(=O)c3ccc(N4CCCCC4)cc3)CC2)C1=O (configuration not stated) | –
O=C(NCc1ccccc1)C(Cc1ccccc1)N1C(=O)c2ccccc2C1=O (configuration not stated) | –
SMILES | ST2 IL33 inh
COC(=O)C1=C(N)OC2=C(C(=O)CC(c3ccccc3)C2)C1c1ccc2c(c1)OCO2 (configuration not stated) | –
CNc1ncnc2c1C(c1ccc(Br)cc1)c1c(NC)ncnc1O2 | –
Nc1ccc(-c2cc(-c3ccccc3)nc(-c3ccc(N)cc3)n2)cc1 | –
O=C(c1cccc(F)c1)N1CCN(c2ccc(Cl)cc2)CC1 | –
Cc1onc(-c2ccccc2)c1C(=O)Nc1cc2cccc([N+](=O)[O-])c2oc1=O | 46%
CC(C)c1cncnc1-c1cccc2ccnn12 | –
Cc1noc(C)c1CNC(=O)C(O)c1ccc(C(F)(F)F)cc1 (configuration not stated) | –
